Experimental data as given in the supplement of paper PMC11732987, “Enantioselective OTUD7B fragment discovery through chemoproteomics screening and high-throughput optimisation” (Communications Chemistry, 2025).

Key:
Experiment in all cases: log2 ratio of Biotin-Ahx-Ub-VS probe labelling (fragment/DMSO); higher = less target engagement (more negative = stronger competition), active = hit call of the paper (q ≤ 0.05, log2 ratio ≤ -1)
Conditions in all cases: compound concentration: 200 uM; treatment time: 3 h
USP34 = USP34 (UniProt Q70CQ2)
In short: (§1)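 Labelled DUBs from HEK293T lysate were NeutrAvidin-enriched, digested with LysC and trypsin, and run by diaPASEF LC-MS/MS. Before that, each 495 µg sample in Tris/CHAPS/IGEPAL buffer with protease inhibitors was treated in triplicate with fragment at 200 µM or vehicle for 3 h, then with Biotin-Ahx-Ub-VS at 0.5 µM final for 1 h. Values are average log2 ratios of fragment over vehicle by unpaired t-test, based on global-median-normalised Spectronaut label-free quantities from proteins with ≥2 unique peptides.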

USP36 = biological target: T1, USP36 (UniProt Q9P275)
T1 sequence (whole entry): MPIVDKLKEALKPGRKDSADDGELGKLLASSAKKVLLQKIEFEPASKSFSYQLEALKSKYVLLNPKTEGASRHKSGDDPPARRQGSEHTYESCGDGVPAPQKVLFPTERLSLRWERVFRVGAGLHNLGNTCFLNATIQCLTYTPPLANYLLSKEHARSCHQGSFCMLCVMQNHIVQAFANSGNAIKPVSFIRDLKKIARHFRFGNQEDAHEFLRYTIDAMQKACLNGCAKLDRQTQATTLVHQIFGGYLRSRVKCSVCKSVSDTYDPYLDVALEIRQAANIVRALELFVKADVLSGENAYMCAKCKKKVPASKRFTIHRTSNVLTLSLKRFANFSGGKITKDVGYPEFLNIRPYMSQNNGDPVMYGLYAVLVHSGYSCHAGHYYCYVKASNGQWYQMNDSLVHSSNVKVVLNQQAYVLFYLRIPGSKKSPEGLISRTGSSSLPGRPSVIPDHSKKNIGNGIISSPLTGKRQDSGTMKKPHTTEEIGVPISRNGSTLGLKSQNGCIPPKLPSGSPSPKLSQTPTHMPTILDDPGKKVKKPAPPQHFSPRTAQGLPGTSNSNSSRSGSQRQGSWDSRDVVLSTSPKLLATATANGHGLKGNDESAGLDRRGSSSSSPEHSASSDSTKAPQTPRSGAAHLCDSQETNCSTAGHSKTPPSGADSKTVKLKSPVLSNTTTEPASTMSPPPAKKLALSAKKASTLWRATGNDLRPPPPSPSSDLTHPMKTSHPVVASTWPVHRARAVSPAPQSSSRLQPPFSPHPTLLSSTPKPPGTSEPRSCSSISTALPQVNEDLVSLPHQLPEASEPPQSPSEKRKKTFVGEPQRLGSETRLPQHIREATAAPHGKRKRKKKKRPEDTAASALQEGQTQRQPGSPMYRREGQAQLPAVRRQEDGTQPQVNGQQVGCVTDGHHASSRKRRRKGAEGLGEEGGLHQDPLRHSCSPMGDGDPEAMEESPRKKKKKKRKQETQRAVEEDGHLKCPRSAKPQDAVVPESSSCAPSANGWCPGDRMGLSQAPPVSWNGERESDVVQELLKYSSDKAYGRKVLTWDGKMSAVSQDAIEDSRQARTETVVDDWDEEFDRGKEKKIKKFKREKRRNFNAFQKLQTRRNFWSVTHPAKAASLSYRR
In short: as §1

USP38 = biological target: T2, USP38 (UniProt Q8NB14)
T2 sequence (whole entry): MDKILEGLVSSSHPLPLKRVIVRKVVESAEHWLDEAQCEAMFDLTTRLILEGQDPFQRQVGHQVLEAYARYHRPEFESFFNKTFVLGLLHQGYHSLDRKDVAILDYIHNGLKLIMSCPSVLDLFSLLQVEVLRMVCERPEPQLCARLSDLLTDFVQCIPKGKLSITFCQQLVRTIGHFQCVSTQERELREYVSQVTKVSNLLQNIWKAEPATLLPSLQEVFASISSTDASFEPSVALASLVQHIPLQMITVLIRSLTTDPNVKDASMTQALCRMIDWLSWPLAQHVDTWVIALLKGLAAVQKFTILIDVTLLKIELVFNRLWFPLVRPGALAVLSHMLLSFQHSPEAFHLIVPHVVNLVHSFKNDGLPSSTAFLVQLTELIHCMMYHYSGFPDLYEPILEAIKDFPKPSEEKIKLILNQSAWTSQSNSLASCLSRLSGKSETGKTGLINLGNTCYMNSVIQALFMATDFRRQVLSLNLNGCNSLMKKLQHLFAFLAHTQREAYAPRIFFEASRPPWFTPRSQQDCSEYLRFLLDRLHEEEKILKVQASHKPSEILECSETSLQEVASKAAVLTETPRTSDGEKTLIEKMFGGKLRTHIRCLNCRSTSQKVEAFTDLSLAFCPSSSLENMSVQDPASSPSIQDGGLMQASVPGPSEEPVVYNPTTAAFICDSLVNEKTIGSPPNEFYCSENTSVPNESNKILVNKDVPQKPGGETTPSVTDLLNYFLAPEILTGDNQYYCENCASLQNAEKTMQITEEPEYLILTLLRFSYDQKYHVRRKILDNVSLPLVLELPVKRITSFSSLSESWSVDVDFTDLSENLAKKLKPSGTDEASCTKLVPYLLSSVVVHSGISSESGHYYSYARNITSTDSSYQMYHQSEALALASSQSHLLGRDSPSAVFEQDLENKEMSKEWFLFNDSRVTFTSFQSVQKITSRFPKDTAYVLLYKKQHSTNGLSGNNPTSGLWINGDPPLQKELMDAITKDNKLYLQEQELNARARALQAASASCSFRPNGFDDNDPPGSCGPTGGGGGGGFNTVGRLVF
In short: as §1

USP39 = biological target: T3, USP39 (UniProt Q53GS9)
T3 sequence (whole entry): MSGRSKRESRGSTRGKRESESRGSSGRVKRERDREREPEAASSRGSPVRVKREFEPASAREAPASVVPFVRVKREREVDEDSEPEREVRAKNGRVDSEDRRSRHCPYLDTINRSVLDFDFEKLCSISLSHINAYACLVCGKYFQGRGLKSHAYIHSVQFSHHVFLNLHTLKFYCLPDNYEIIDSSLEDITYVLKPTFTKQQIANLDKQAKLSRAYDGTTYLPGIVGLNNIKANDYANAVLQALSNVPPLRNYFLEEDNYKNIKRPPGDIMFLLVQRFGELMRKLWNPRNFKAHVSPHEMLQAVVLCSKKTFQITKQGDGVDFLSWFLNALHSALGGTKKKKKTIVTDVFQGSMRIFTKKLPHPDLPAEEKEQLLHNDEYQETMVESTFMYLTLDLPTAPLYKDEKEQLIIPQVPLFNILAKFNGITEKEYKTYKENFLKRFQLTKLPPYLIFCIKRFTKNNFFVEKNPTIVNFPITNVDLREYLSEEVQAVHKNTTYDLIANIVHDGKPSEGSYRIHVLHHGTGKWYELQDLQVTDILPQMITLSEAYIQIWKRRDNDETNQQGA
In short: as §1

USP4 = biological target: T4, USP4 (UniProt Q13107)
T4 sequence (whole entry): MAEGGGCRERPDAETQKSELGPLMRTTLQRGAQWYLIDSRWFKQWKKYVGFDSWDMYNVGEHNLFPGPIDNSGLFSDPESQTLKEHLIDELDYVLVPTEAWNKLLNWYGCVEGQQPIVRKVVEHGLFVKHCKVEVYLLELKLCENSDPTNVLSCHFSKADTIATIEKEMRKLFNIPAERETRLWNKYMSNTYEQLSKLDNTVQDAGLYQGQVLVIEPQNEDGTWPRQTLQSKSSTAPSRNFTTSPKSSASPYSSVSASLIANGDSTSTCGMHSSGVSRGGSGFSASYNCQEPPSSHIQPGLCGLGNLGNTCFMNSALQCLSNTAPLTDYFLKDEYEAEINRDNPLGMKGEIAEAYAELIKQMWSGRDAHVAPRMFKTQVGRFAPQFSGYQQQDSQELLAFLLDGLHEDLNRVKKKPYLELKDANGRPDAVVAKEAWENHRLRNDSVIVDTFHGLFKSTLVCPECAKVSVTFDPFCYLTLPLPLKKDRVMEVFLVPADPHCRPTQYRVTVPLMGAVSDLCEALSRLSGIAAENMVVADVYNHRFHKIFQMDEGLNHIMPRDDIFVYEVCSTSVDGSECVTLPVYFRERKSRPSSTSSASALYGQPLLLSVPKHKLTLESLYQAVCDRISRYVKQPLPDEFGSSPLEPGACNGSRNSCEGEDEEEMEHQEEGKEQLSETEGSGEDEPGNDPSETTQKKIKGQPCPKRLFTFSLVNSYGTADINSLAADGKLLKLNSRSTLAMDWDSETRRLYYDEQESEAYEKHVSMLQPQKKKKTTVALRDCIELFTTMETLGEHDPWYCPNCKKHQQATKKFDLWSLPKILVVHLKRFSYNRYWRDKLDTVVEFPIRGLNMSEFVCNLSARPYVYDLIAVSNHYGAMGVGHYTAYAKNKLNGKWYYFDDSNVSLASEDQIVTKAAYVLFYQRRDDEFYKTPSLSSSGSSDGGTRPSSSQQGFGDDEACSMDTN
In short: as §1

Measured: log2 ratio of Biotin-Ahx-Ub-VS probe labelling

Chain of USP34 (Q70CQ2 whole entry, the tested form may be a part): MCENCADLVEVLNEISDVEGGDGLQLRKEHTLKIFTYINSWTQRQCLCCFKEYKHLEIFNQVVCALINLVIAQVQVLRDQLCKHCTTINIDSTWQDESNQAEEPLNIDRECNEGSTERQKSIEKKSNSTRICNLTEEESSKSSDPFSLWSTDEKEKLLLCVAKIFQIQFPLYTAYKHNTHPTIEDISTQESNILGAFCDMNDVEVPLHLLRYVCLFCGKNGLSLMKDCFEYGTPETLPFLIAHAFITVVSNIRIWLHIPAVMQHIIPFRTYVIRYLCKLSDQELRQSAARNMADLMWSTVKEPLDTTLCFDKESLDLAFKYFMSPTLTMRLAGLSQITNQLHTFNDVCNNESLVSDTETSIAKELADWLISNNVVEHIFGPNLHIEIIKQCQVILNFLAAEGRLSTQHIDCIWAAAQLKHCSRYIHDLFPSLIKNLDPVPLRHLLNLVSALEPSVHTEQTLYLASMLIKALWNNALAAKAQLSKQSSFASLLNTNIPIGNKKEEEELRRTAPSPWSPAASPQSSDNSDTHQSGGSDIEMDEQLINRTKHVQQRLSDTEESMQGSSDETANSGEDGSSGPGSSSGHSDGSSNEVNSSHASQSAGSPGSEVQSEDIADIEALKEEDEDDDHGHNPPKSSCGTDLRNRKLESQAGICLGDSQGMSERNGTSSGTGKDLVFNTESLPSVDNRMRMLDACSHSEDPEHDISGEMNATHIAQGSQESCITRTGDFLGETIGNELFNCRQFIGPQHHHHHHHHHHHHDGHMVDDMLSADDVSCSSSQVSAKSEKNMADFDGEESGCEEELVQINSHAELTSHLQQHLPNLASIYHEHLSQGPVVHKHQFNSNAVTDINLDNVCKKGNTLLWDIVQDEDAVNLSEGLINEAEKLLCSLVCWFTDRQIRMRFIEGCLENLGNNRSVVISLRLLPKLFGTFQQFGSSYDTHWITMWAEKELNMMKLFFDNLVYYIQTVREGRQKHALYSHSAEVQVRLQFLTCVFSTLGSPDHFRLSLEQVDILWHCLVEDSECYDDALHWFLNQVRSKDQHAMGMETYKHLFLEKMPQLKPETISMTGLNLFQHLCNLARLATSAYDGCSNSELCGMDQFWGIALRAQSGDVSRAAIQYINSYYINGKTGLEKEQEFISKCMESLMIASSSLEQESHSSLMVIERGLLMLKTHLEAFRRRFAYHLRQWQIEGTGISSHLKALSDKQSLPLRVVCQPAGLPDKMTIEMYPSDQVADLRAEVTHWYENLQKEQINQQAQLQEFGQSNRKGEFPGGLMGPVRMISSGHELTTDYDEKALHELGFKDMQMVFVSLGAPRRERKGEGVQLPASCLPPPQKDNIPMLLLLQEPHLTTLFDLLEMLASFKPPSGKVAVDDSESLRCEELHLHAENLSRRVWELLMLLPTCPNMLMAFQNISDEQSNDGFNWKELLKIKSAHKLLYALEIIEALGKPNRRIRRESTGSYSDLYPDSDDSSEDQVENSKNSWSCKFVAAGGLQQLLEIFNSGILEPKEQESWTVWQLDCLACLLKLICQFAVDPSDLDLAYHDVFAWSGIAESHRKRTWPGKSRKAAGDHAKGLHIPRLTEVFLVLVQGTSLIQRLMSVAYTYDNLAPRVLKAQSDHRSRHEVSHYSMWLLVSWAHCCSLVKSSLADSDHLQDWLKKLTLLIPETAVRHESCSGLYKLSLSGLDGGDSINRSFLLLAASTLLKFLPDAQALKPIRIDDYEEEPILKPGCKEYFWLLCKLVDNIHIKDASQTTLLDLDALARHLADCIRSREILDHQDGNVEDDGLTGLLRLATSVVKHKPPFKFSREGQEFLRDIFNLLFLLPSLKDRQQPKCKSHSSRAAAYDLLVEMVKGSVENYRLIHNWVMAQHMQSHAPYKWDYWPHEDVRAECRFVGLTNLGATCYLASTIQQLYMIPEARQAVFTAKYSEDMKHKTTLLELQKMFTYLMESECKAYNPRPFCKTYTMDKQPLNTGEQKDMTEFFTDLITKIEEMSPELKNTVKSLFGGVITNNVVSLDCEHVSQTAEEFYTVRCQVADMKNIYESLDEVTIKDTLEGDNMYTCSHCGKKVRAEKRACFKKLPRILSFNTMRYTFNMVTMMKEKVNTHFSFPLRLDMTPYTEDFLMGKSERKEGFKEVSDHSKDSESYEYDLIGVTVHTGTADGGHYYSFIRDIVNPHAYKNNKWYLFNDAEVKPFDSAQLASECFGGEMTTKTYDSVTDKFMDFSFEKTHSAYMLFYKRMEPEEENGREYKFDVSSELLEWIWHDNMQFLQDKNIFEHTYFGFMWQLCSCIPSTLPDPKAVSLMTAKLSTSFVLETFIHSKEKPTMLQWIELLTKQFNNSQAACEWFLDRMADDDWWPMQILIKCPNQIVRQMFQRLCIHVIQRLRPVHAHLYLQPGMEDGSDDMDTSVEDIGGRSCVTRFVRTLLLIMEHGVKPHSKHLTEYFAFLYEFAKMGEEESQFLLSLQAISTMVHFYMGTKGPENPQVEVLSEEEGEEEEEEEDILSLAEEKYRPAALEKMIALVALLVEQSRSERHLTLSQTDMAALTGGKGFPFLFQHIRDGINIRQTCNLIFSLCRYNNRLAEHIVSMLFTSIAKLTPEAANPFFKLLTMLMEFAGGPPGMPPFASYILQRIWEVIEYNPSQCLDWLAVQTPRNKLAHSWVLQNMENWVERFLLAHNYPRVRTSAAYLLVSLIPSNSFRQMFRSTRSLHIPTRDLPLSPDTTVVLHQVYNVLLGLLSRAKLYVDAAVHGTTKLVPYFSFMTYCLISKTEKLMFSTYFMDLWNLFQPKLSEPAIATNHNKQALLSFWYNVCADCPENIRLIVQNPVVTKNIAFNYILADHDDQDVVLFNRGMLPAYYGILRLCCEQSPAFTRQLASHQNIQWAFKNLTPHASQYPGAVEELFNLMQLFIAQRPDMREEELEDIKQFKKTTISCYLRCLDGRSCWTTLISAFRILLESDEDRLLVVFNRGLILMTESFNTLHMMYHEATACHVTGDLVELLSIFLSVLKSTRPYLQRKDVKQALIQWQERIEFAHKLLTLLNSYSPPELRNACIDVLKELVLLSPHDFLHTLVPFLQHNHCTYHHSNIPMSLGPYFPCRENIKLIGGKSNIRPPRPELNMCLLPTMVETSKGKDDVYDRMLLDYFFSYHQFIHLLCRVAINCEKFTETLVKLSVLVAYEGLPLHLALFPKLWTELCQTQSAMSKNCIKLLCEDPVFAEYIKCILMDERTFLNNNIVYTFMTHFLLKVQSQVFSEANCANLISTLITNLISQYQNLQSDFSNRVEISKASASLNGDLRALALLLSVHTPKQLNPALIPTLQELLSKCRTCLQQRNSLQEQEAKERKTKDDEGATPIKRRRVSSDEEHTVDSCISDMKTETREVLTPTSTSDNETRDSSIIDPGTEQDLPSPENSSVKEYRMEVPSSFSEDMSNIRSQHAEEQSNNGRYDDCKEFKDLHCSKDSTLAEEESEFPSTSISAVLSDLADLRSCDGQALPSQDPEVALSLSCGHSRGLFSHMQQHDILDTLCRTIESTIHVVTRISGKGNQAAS

Cc1ccc(N2CCC(NC(=O)CCl)C2=O)cc1 (stereo not given)
inactive: USP34 0.132 | USP36 -0.156 | USP38 0.0543 | USP39 0.064 | USP4 0.0879
